A short description of the experiment: p53 small molecule agonists, cell-based qHTS assay with human liver microsomes (AID 1963577).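 Further: p53 response element beta-lactamase reporter cells with liver microsomes plus NADPH.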 The following applies: HCT-116 p53RE-bla with human liver microsomes, ratio, 16 h; series mostly up to 66 µM. In short, it runs like this:
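Compounds act here after metabolic activation: human liver microsomes and NADPH, both at 0.5 mg/mL final, were co-added to p53RE-bla cells. Incubation ran 16 h at 37 C, followed by LiveBLAzer detection.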
Background: qHTS replaces the single test concentration by a dilution series.

Our source for the Potency and activation values is PubChem BioAssay (Tox21).

Structures are written as SMILES. Inconclusive results are not listed. Entries that show only a call come without a potency. Unmarked numbers belong to inactive results. Active and inactive are the calls of the source. The call rests on the fitted dose curve. Square brackets hold non-standard residues; d marks the D form. Peptide text beside a SMILES is read from it. pGlu = O=C1CC[C@@H](C(=O)O)N1

As to `C=COCCOCCOC=C`, the Potency result was “inactive”.
On to `O=C(Cl)c1ccc(F)c(Cl)c1`, for which the Potency result was “inactive”.
On the same count and under the same terms, the entry for `CCCC/C=C/C=C\C=O` is “inactive”; for `CC(C)(C)c1cc(O)c(C(C)(C)C)cc1O` it is “inactive”; for `CCN1CCN(C(=O)N[C@@H](C(=O)N[C@@H]2C(=O)N3C(C(=O)O)=C(CSc4nnnn4C)CS[C@H]23)c2ccc(O)cc2)C(=O)C1=O` it is “inactive”.
With `CC=O`, the Potency result was “inactive”.
For `O=S(=O)(O)c1cc(S(=O)(=O)O)c2ccc3c(S(=O)(=O)O)cc(S(=O)(=O)O)c4ccc1c2c43`, the activation was -0.621% [at 13.5 µM].
In the case of `CNCC(O)c1ccc(O)c(O)c1` (stereo not drawn), the Potency result is “inactive”.
On the same count and under the same terms, to `CCCCCCCCOC(=O)c1cc(O)c(O)c(O)c1` belongs “inactive”; to `COCCOC(=O)CC#N`, “inactive”.
Turning to `CCCOc1sc(C(=O)N2CCC(c3cc(CN)ccc3F)CC2)c(C)c1Br`, the Potency entry was “inactive”.
As for `CC(C)c1cccc(C(C)C)c1N1C(=O)c2ccc(O)cc2C1=O`, the Potency entry is “inactive”.
`C/C(=C\c1ccc(C(=O)O)cc1)c1ccc2c(c1)C(C)(C)CCC2(C)C`: the Potency entry is “inactive”.
Same read-out and setting: to `CS(=O)(=O)CCNCc1ccc(-c2ccc3ncnc(Nc4ccc(OCc5cccc(F)c5)c(Cl)c4)c3c2)o1` belongs “inactive”; to `CCNC(=O)[C@@H]1CCCN1C(=O)[C@H](CCCN=C(N)N)NC(=O)[C@H](CC(C)C)NC(=O)CNC(=O)[C@H](Cc1ccc(O)cc1)NC(=O)[C@H](CO)NC(=O)[C@H](Cc1c[nH]c2ccccc12)NC(=O)[C@H](Cc1cnc[nH]1)NC(=O)[C@@H]1CCC(=O)N1` ([pGlu]HWSYGLRP-NHEt), “inactive”; to `c1coc(Cn2cccc2)c1`, “inactive”.
Same read-out and setting: to `Cc1ccc(S(=O)(=O)C(I)I)cc1` belongs “inactive”.
`C[C@]12CCC(=O)C=C1C=C[C@@H]1[C@@H]2CC[C@@]2(C)[C@H]1CC[C@@]21CCC(=O)O1`: the Potency entry was “inactive”.
Same read-out and setting: the entry for `COc1cccc2c1C(=O)c1c(O)c3c(c(O)c1C2=O)C[C@@](O)(C(=O)CO)C[C@@H]3O[C@H]1C[C@H](N)[C@H](O[C@@H]2CCCCO2)[C@H](C)O1` is “inactive”; for `CCCCCCCCCOC(=O)CCCCC(=O)OCCCCCCC` it is “inactive”.
As to `C[C@H](CCC(=O)O)[C@H]1CC[C@H]2[C@@H]3CC[C@@H]4C[C@H](O)CC[C@]4(C)[C@H]3C[C@H](O)[C@]12C`, the Potency result is “inactive”.
Regarding `Cc1[nH]cnc1C[C@H]1CCc2c(C)c3ccccc3n2C1=O`, the Potency entry was “inactive”.
As for `CC(NCCC(c1ccccc1)c1ccccc1)c1ccccc1` (stereo not drawn), the Potency result is “inactive”.
